An excerpt weighted towards active compounds, which were near 6% of everything screened.
D3 antag – D3 dopamine receptor (human) antagonism | P35462 | D3R cells, DiscoveRx beta-arrestin luminescence, antagonist mode; active compounds read low | max response, negative = inhibition, % | actives 2.5% (n = 360,000); in the data active = max response below about -50%; inconclusive = no clear call, values can overlap the other calls; note: % is set by controls: 0 for no effect and ±100 for the full control effect
Target sequence (P35462 whole entry, looked up): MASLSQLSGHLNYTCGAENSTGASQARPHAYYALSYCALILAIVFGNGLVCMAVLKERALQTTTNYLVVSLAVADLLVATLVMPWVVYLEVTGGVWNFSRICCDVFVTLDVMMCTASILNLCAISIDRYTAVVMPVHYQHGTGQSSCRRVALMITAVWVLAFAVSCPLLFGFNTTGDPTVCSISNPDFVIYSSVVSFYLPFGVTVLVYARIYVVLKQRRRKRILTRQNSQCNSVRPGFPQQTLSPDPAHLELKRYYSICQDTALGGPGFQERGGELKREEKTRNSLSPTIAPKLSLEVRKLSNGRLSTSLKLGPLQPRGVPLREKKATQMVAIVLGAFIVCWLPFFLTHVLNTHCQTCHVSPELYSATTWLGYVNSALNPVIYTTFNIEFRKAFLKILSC
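Cells plated overnight at 1500 cells/well, then exposed to library compounds with dopamine controls for 90 minutes at 37 degrees C. DiscoveRx reagent added for 30–60 minutes at room temperature; luminescence read, quantitative HTS format.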
DRD3 agonist – agonists of human D3 dopamine receptor. D3R DiscoveRx beta-arrestin cells, luminescence, 90 min. max activation, %. actives 0.58% (n = 410,000); in the data active = max activation above about 30%; note: 0% is about no effect
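Cells at 1500/well, incubated overnight, then treated with pinned compounds (dopamine as control) for 90 min at 37 degrees C. DiscoveRx reagent added for 30 - 60 minutes at room temperature; luminescence read.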
D1 antag – human D1 dopamine receptor antagonism; P21728; HEK293 TREx D1 cells, calcium flux, dopamine EC80; active compounds read low; activity change, negative = inhibition, % at 10 µM; actives 3.2% (n = 360,000); AID 504652; in the data active = activity change below about -30%; note: % is set by controls: 0 for no effect and ±100 for the full control effect
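Using tetracycline-induced force-coupled D1 Hek293 cells and a calcium dye, signals were followed for 180 s after compound, then for 180 s after EC80 dopamine, to detect inhibitors.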
D1 agonist – human D1 receptor agonism; activation, % at 2 µM; HEK293 T-REx D1 cells, calcium flux, agonist mode; actives 1% (n = 360,000); in the data active = activation above about 30%; note: 0% is about no effect
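Inducible HEK293 T-REx D1 cells, force-coupled to calcium signalling, were plated at 4000 cells/well with tetracycline and held overnight at 30 C. After no-wash calcium dye loading, compound-evoked calcium rise over 180 s flagged agonists.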
D1 PAM – potentiators of human D1 dopamine receptor; HEK293 TREx D1 cells, calcium flux, dopamine EC20 potentiation; P21728; actives 0.036% (n = 360,000); potentiation, % at 10 µM; in the data active = potentiation above about 30%; note: 0% is about no effect
The depositor's hits bear a star; ? = inconclusive; · = not tested or not shown.

SMILES	D3 antag	DRD3 agonist	D1 antag	D1 agonist	D1 PAM
COc1cc(-c2ccc3c(=O)c4ccccc4n(C)c3c2)cc(OC)c1OC	149	68*	-8	0	-3
Cc1ccc(OC(=O)c2cc(-c3ccc4c(c3)OCCO4)on2)c(C)c1	·	11	12	8	-2
Cc1c(NC(=S)N/N=C/c2ccc(N(C)C)cc2)c(=O)n(-c2ccccc2)n1C	-9	-10	5	-1	6
OC(COc1ccc(OCC(O)CN2CCN(Cc3ccccc3)CC2)cc1)CN1CCN(Cc2ccccc2)CC1 (centres undefined)	?	-2	·	·	·
Cc1ccc(CNC(=O)c2cnc(N3CCCCC3)c3ccccc23)cc1	·	10	-12	3	-2
COc1ccc(S(=O)(=O)N(CC(=O)NC(C)c2ccccc2)c2ccc(C)cc2)cc1OC (centres undefined)	·	9	-10	-1	2
CN(Cc1ccccc1)C1CCCN(C(=O)c2ccc(Cl)s2)C1 (centres undefined)	-82*	-12	-31*	2	-9
COc1ccccc1N1CCN(S(=O)(=O)c2c(C)sc3ncn(CC(=O)N(C)c4ccc(C(C)C)cc4)c(=O)c23)CC1	·	5	12	0	6
CC(CC(=O)N1CCN(c2ccccc2)CC1)S(=O)(=O)c1ccc2c(c1)NC(=O)CO2 (centres undefined)	9	6	-48*	7	-2
Cc1cc(Cl)ccc1OCC(=O)N(Cc1sccc1C)C1CCS(=O)(=O)C1 (centres undefined)	·	-7	-1	2	3
Cc1c(CC(=O)NCCc2ccccc2)c(=O)oc2c(C)c3occ(C(C)(C)C)c3cc12	·	-15	5	1	0
CCCCN(CC)CCNC(=O)C1CCN(c2nnc(C)c3c(C)n(-c4ccc(C)cc4)nc23)CC1	·	-28	1	1	-1
CC1(C)CC(=O)C2=C(C1)OC(N)=C(C#N)C2c1cc2c(cc1[N+](=O)[O-])OCO2 (centres undefined)	-25	-7	-33*	1	-2
CN(Cc1ccccc1)C(=O)c1cccc(NC(=O)c2nsc3ccccc23)c1	·	7	-5	4	-2
CC1CCN(C(=O)c2ccc3c(c2)N(Cc2ccccc2F)C(=O)c2ccccc2S3(=O)=O)CC1	·	1	10	2	1
CCN(CCCNC(=O)C1CCN(S(=O)(=O)N2CCC3(CC2)OCCO3)CC1)c1ccccc1	-27	10	11	3	-10
Cc1cc2nc3ccc(=[N+](C)C)cc-3sc2cc1N	-54*	-16	-12	4	-4
COc1cccc(CNC(=O)COCc2cc(-c3ccc4c(c3)OCO4)on2)c1	·	5	1	1	-3
N=c1n(CCN2CCCCC2)c2ccccc2n1CC(O)c1ccc(Cl)c(Cl)c1 (centres undefined)	?	-19	15	65*	-3
C=CCc1ccccc1OCC(=O)O	9	-2	3	3	-7
COc1ccc(NC(=O)CN(c2ccc([N+](=O)[O-])cc2)S(=O)(=O)c2ccccc2)cc1	4	-14	3	33*	-11
c1ccc(OCc2nn3c(-c4n[nH]c5c4CCC5)nnc3s2)cc1	-52*	7	6	2	-1
COc1ccc(OC)c(NC(=O)c2nc(S(=O)(=O)Cc3ccccc3)ncc2Cl)c1	-104*	-38	1	3	-6
COc1ccccc1N1CCN(S(=O)(=O)/C=C/c2ccccc2)CC1	8	-6	-37*	1	-2
Cc1cccc(OCC(=O)Nc2ccc3c4c(cccc24)CC3)c1C	24	4	-47*	3	2
SMILES	D3 antag	DRD3 agonist	D1 antag	D1 agonist	D1 PAM
COc1ccc(C(C)NC(=O)C2CCN(CCOc3ccc(Cl)cc3Cl)CC2)cc1OC (centres undefined)	-92*	-4	·	·	·
Cc1ccc(S(=O)c2snnc2C)cc1 (centres undefined)	47	14	2	3	4
COc1ccccc1NC(=O)Cn1c(=O)n(CC(=O)NCc2ccccc2Cl)c(=O)c2sccc21	·	-20	7	3	0
COc1ccnc(CSC(N)=Nc2ccc(F)cc2)c1	-71*	-5	18	1	-8
COc1ccc(NC(=O)c2cnn(-c3ccc(C)cc3)c2-n2cccc2)cc1Cl	·	-2	-31*	4	-4
NC(c1ccc(F)c(F)c1)c1nc(-c2cc(F)cc(F)c2)cs1 (centres undefined)	-72*	9	·	·	·
O=C(Nc1ccc(Cl)c(Cl)c1)c1ccc(Cn2cc(Cl)cn2)cc1	16	0	-7	34*	-6
COc1ccc(N2CCN(C(=O)CS(=O)(=O)c3cccc4nsnc34)CC2)cc1	·	-1	-4	8	-4
NS(=O)(=O)c1cccc(NC(=O)COC(=O)CCC(=O)c2cccs2)c1	2	2	·	·	·
C/C(=N\NC(=O)c1cc(C)nc2ccccc12)c1ccncc1	-14	-8	-43*	0	-3
CCOc1cc(C(=O)Nc2ccc3oc(-c4ccc(F)cc4Cl)nc3c2)cc(OCC)c1OCC	·	4	-9	1	-2
O=C(CCNC(=O)c1ccc(Cl)cc1)NC1CCCCCC1	6	-4	-2	2	-9
COc1cccc(-c2cc(C(F)(F)F)n3nc(C(=O)N4CCCCC4c4cccnc4)cc3n2)c1 (centres undefined)	16	21	-49*	1	-11
CC12CCC(=O)N1C(C(=O)Nc1nccs1)CS2 (centres undefined)	8	79*	-12	1	-3
Cc1ccccc1NC(=S)NCC(c1cccnc1)N(C)C (centres undefined)	1	2	-8	1	0
COC(=O)c1ccc(/C=N/NS(=O)(=O)c2cc(C)ccc2C)cc1	-82*	-49	6	2	-10
Cc1ccc(-c2nc(C(Cl)Cl)c3ccccc3n2)cc1	-60*	-17	18	4	1
CCc1ccccc1N(C)C(=O)c1cc2c(=O)oc3ccccc3c2s1	·	4	2	2	2
O=C(O)CC(C(=O)OCC1CCCO1)N1CCOCC1 (centres undefined)	-16	3	1	5	-1
CCCCn1c(-c2cccc(Br)c2)nc2cc3[nH]c(=O)c(C(C)C)nc3cc21	39	63*	5	-1	-9
COc1ccc2c(c1)CC(C(=O)NCCc1ccc(S(N)(=O)=O)cc1)CO2 (centres undefined)	·	1	8	0	2
CC1=CC(=O)C=C(C)C1=NOS(=O)(=O)c1ccccc1	-56*	-9	-21	13	-6
CCOc1ccc2nc(N3C(=O)CNC3=S)sc2c1	-16	0	3	5	20
CC1=C(C#N)C(NC(=O)c2ccccc2)(C(F)(F)F)C(=O)N1 (centres undefined)	·	-5	0	0	-1
CC(C(=O)Nc1sc2c(c1C(=O)NCc1ccco1)CCCC2)N1C(=O)c2ccccc2C1=O (centres undefined)	-65*	-2	-16	0	-6
CCOC(=O)c1cc(OC(=O)c2ccc(OC)c(OC)c2)n(-c2ccccc2)n1	·	7	-9	0	-2
O=C(Cc1ccc(F)cc1)NCCc1csc(-c2cccc(F)c2)n1	·	3	13	0	2

Screening data: PubChem, National Center for Advancing Translational Sciences (NCATS)
